# Screening results (PubChem BioAssay)
# A selection: hits, their analogues and other compounds. The true share with any hit is near 2.1%.
# ugtP null kill: kills S. aureus RN4220 lacking UgtP | S. aureus RN4220 ugtP deletion, OD600 growth, 16 h | growth inhibition, % (test concentration not listed) | 330,000 compounds, 0.54% hits | AID 1259309; in the data active = growth inhibition above about 68%
# PfHsp40 rescue: rescue of PfHsp40-mediated yeast toxicity. S. cerevisiae expressing PfHsp40, growth rescue, ATP luminescence. growth rescue, % at 12.5 µM. 340,000 compounds, 0.68% hits. AID 504582; in the data active = growth rescue above about 28%, passing the limit was not always enough;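 note: yeast W303a lacking pdr1 and pdr3 grown in galactose medium; growth measured after three days at 30 °C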
# PrPC TRFRET: inhibitors of human cell surface prion protein PrPC. P04156. TR-FRET read-out. inhibition, % at 13.8 µM. 370,000 compounds, 0.43% hits; in the data active = inhibition above about 24%
# PrP UTR inh: inhibition of PrP 5' UTR reporter expression | cell-based PrP 5' UTR mRNA reporter, plate reader | 340,000 compounds, 0.35% hits | inhibition, % (concentration not given with the values); in the data active = inhibition above about 52%
# CCHF vOTU inh-1: blocks the CCHF virus ovarian tumor domain protease. 370,000 compounds, 0.55% hits. CCHFV vOTU protease, Pep-AMC fluorescence. inhibition, % at 11.5 µM. AID 651958
# RN4220 kill: S. aureus RN4220 growth inhibition | OD600, 16 h | inhibition, % (no concentration beside the values) | 330,000 compounds, 0.33% hits | AID 1259311; in the data active = inhibition above about 85%
# CCHF vOTU inh-2: confirmation of CCHF virus vOTU protease inhibitors; 1,900 compounds, 17% hits; shares compounds with CCHF vOTU inh-1; Recombinant CCHFV vOTU, Pep-AMC fluorescence; inhibition, % at 11.5 µM
# A number is an active result; - = inactive; . = no result shown. Cut-off read from the data, not from the text of the source, unless noted: active = inhibition above about 30%; inactive = the rest.
SMILES,ugtP null kill,PfHsp40 rescue,PrPC TRFRET,PrP UTR inh,CCHF vOTU inh-1,RN4220 kill,CCHF vOTU inh-2
CCOC(=O)c1sc(N2C(=O)C(O)=C(C(=O)c3ccco3)C2c2cccc(Cl)c2)nc1C (stereo not drawn),.,-,-,-,42,.,-
CCOC(=O)N1CCN(C2=C(NS(=O)(=O)c3ccc(C)cc3)C(=O)c3ccccc3C2=O)CC1,-,-,-,-,81.9,-,81.0
CCOc1cc(C=NNC(=O)c2ccc(N(C)S(=O)(=O)c3ccccc3)cc2)ccc1OC,-,.,.,.,.,-,.
COc1ccc(C=NNc2ccc(S(=O)(=O)Nc3ccccc3C(=O)O)cc2[N+](=O)[O-])c(OC)c1,-,-,.,-,.,-,.
Cc1c(C(=O)N/N=C/c2ccc(-c3ccccc3[N+](=O)[O-])o2)sc(N)c1C#N,.,-,-,-,42.5,.,-
Cc1nc(-[n+]2nc(-c3ccncc3)nn2-c2ccccc2)sc1C,.,.,-,.,44,.,-
CC1CN(C(C)CO)C(=O)c2cc(NC(=O)c3ccncc3)ccc2OC1CN(C)C(=O)Nc1ccccc1 (stereo not drawn),-,.,.,.,.,-,.
Cc1ccc(C=Nn2c(-c3cccs3)n[nH]c2=S)cc1,-,.,.,.,.,-,.
S=C1NCC(c2ccccc2)N1CCCCC1CCCCC1 (stereo not drawn),-,.,.,.,.,-,.
O=[N+]([O-])c1cc([N+](=O)[O-])c2c(=Nc3ccccc3)n(-c3ccccc3)n(O)c2c1,-,-,-,-,31,-,-
COC(=O)[C@]12C[C@H](CC(=O)NCCc3ccccc3OC)C(=O)N(Cc3ccc(Cl)cc3Cl)C1=C[C@H](C(C)(C)C)O[C@@H]2C,.,.,-,.,30,.,-
CC(CC(=O)Nc1ccc(N(C)C)cc1)=NNC(=O)Cc1csc(N)n1,-,.,.,.,.,-,.
CCOC1OC(C(=O)N2CCN(Cc3ccc4c(c3)OCO4)CC2)=CC(C2CCCCC2)C1CCCO (stereo not drawn),-,.,.,.,.,-,.
COc1cccc(Nc2nc(C(N)C(C)C)cs2)n1 (stereo not drawn),.,.,-,.,34,.,-
Cc1ccccc1SCC(=O)NNC(=O)c1ccccc1O,-,-,-,-,39,-,-
Nn1cnnc1NN=Cc1ccc(-c2ccccc2[N+](=O)[O-])o1,-,.,.,.,.,-,.
CCn1nnnc1SCC(=O)N1N=C(c2cccs2)CC1c1cccs1 (stereo not drawn),-,-,-,-,30,-,-
CCCCCCCCCC(=O)N[C@@H]1c2cc(OC)c(OC)cc2C[C@H]1O,-,-,-,-,31,-,-
CC[n+]1c(-c2ccccc2)c2cc(N)ccc2c2ccc(N)cc21,.,-,-,-,91,.,90
N#CC(C(=O)N1CCOCC1)=c1sc(=Cc2ccccn2)c(=O)n1-c1ccccc1,-,.,.,.,.,-,.
O=C(/C=C/c1ccccc1)NC(NC(=S)Nc1cccc(O)c1)C(Cl)(Cl)Cl (stereo not drawn),-,-,-,-,-,-,.
CC1OC(OC2C(COC3OC(CO)C(O)C(O)C3O)OC(OC3CC[C@]4(C)C(CC[C@@]5(C)C4CC=C4C6CC(C)(C)CC[C@]6(CO)C(O)C[C@]45C)C3(C)C)C(O)C2O)C(O)C(O)C1O (stereo partly drawn),-,.,.,.,.,-,.
CCOC(=O)c1cnc2cc(-c3ccc(C)cc3)nn2c1C,.,.,-,.,30,.,-
CCCNC1=C(N(C(C)=O)c2cccc(F)c2)C(=O)c2ccccc2C1=O,-,49,-,-,70,-,46
CCOC(=O)c1c(S(=O)(=O)NCC(=O)NCc2ccc(C)cc2)c(C)n(C)c1C,-,-,-,-,42,-,-
SMILES,ugtP null kill,PfHsp40 rescue,PrPC TRFRET,PrP UTR inh,CCHF vOTU inh-1,RN4220 kill,CCHF vOTU inh-2
COc1ccc(C(=O)N(Cc2ccco2)Cc2cccs2)c(O)c1,-,-,-,-,34.4,-,-
CCCCN(C=O)c1c(CC)nc2c(OCC(=O)C(C)(C)C)cccn12,.,.,-,.,32,.,-
O=C(NN=Cc1ccc([N+](=O)[O-])cc1)c1ccc2nc[nH]c2c1,-,.,.,.,.,-,.
COC(=O)C1(C)CCc2cc(OC)ccc2C1=O (stereo not drawn),-,-,-,-,-,-,.
COc1ccc(C(CNC(=O)C(=O)NC2CCCCC2)N2CCN(C)CC2)cc1 (stereo not drawn),-,-,-,-,31.7,-,-
CCCOP(=O)(OCCC)C(Nc1cccc(C(F)(F)F)c1)c1ccc(C)cc1 (stereo not drawn),-,-,-,-,-,-,.
Cc1ccc(-n2c(C)cc(C(=O)COc3cccnc3[N+](=O)[O-])c2C)cc1,-,-,-,-,-,-,.
Fc1cccc(Cc2c(-c3ccco3)nc3c(Cl)cc(C(F)(F)F)cn23)c1,.,.,-,.,31.2,.,-
CC(N)=C(C#N)C(=O)CSc1nc2ccccc2c(=O)n1CCCO,-,.,.,.,.,-,.
COc1ccc(NC(=O)COc2ccc(C=NNC(=O)c3cccnc3)cc2OC)cc1,-,.,.,.,.,-,.
CC1(C)CC(=O)C=C(Nc2ccc(Br)cn2)C1,-,-,-,-,31,-,-
CC(=NO)C(C)(C)Nc1cccc(Br)c1,-,.,.,.,.,-,.
COc1ccc(C2NC(=S)N(c3ccccc3)C(C)=C2C(=O)Nc2ccccc2)cc1 (stereo not drawn),-,-,-,-,-,-,.
CCC1=C(OC(=O)N(CC)CC)N2C(=O)OC(=NCC3CC3)[C@]2(Cc2ccccc2)C2C1=CCC1C(=O)N(C)C(=O)C12 (stereo partly drawn),-,.,.,.,.,-,.
COc1ccc(OCc2cc(C(=O)NC3CCOCC3)no2)c2ccccc12,-,-,-,-,61.4,-,-
FC(F)(F)c1cc(CO[C@@H]2CCCN[C@@H]2c2ccccc2)cc(C(F)(F)F)c1,.,-,-,-,33,.,-
O=C1NC(=O)N(Cc2ccc(F)cc2)C(=O)/C1=C\c1ccc([N+](=O)[O-])s1,.,-,-,-,32,.,-
Cc1cc(O)c(C=NNc2cccc(Cl)c2)c(=O)o1,-,.,.,.,.,-,.
O=C1Nc2ccccc2/C1=N\N=C\c1ccc(O)c(O)c1,.,-,-,-,33,.,-
CC1(c2ccc(Cl)cc2)NC(=O)N(CC(=O)N2CCc3ccccc32)C1=O (stereo not drawn),-,-,-,-,-,-,.
CC(=O)NC1=NC(=O)C(=CN2CCOCC2)S1,-,.,.,.,.,-,.
COc1ccc(S(=O)(=O)N2CCN(Cc3cccc(Cl)c3)CC2)cc1,-,-,-,-,-,-,.
CCCc1sc(N)nc1-c1ccc(C)cc1,-,-,-,-,32.8,-,-
CCC(C)(C)C1CCc2[nH]nc(C(=O)NC3CCCC3)c2C1 (stereo not drawn),-,-,-,-,-,-,.
COc1cc(/C=C2/C(=O)N(c3ccc(C(=O)O)cc3)N=C2C)cc(OC)c1O,-,-,-,-,67,-,-
CC1(C)CC(=O)C2=C(C1)c1c(ccc3ccccc13)NC2c1ccc(C(=O)O)cc1 (stereo not drawn),-,-,-,-,-,-,.
